In PubChem BioAssay (NCATS) one finds Potency, max response and outcome data, which are given here for 16 compounds.

Molecules are shown by their SMILES. Where “and” joins values, the source holds several entries; their conditions need not be identical. Equal values may be shown once. Results filed as inconclusive are left out. Values without a mark were called inactive. Calls of active or inactive are those of the source. Calls come from the whole dose curve; as a rule, active = well fitted inhibition curve with a large enough effect; inconclusive = small, poorly fitted or top-dose-only effect; inactive = flat fitted curve, though single readings scatter.

One assay has as its system TAB113. The assay is described as follows: qHTS profiling for inhibitors of Plasmodium falciparum proliferation (AID 504749). Note: potency is the fitted concentration of half-maximal effect. The following applies: P. falciparum in erythrocytes, SYBR Green DNA, 72 h; series mostly up to 28.7 µM. A digest of the protocol: (§1)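 Each compound contacts P. falciparum-infected red blood cells for 72 h at 37 C; lysis buffer (Tris, EDTA, saponin, Triton X, SYBR Green I) is added and fluorescence measured next morning; values normalized to controls.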
(In general: In qHTS, concentration-response curves come from the screen itself.)

The next assay deals with TAB165. The assay is described as above. The following applies: P. falciparum in erythrocytes, SYBR Green DNA, 72 h; series mostly up to 28.7 µM. The gist of the method: as §1
In another assay the test system is W2. The assay is described as above. The following applies: P. falciparum in erythrocytes, SYBR Green DNA, 72 h; series mostly up to 28.7 µM. The gist of the method: as §1
In a further assay the test system is CRL-7250. The assay is described as follows: Cytotoxic Profiling of Annotated Libraries Using Quantitative High-Throughput Screening (AID 1296008). For max response: % is set by controls: 0 for no effect and ±100 for the full control effect. Note: potency is the fitted concentration of half-maximal effect. The following applies: Five cell lines viability, CellTiter-Glo ATP luminescence, 48-72 h; max response: hits give low values. A digest of the protocol:
(§2)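 Cells exposed to compounds for 48 or 72 hr at 37 degrees Celsius. Viability read as ATP-coupled luminescence with CellTiter-Glo after 10 min at room temperature.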
On the technique in general: In ATP-based viability assays light output follows the ATP content of the culture.

The next assay has as its system HEK293. The description is as above. To be noted: Five cell lines viability, CellTiter-Glo ATP luminescence, 48-72 h; max response: hits give low values. A digest of the protocol: as §2
Assay [1] relates to HaCat. Described as above. To be noted: Five cell lines viability, CellTiter-Glo ATP luminescence, 48-72 h; max response: hits give low values. A digest of the protocol: as §2
In another assay the test system is KB-3-1. The description is as above. To be noted: Five cell lines viability, CellTiter-Glo ATP luminescence, 48-72 h; max response: hits give low values. The gist of the method: as §2
In the next assay the test system is NIH3T3. The assay is described as above. The following applies: Five cell lines viability, CellTiter-Glo ATP luminescence, 48-72 h; max response: hits give low values. A digest of the protocol:
as §2

The subject of assay [2] is HACAT. Nature of the assay: qHTS assay to identify novel small-molecules to repurpose for Merkel cell carcinoma treatment (AID 1296009). The following applies: MCC and control cell lines, CellTiter-Glo viability, 72 h; at 44.8 µM (top of the series) unless noted. A digest of the protocol:
(§3)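 Dose-response viability screen; 72 hr exposure at 37 degree celsius; CellTiter-Glo added, 10 min room temperature, luminescence read; RLUs scaled between no-cell and DMSO wells.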

In the next assay the test system is HEK293T. The description is as above. To be noted: MCC and control cell lines, CellTiter-Glo viability, 72 h; at 44.8 µM (top of the series) unless noted. The gist of the method:
as §3
Note: nearly all actives have a fitted effect of over 60% in size.

Turning to `C[C@H](Cn1cnc2c(N)ncnc21)OCP(=O)(O)O`, the Potency result in the assay on TAB113, in the assay on TAB165 and in the assay with W2 was “inactive” each time. Further, the max response in the assay with CRL-7250 is 3.36%. Besides, the outcome in the assay on HEK293, with HaCat [1], with KB-3-1, with NIH3T3, with HACAT [2] and in the assay with HEK293T was inactive.

On to `Cc1ccc(S(=O)(=O)NC(=O)NN2CC3CCCC3C2)cc1` (stereo unspecified), for which the compound was classed as inactive with CRL-7250, with HaCat [1] and in the assay with HACAT [2]. Moreover, the max response in the assay with HEK293 is 2.56%; in the assay on KB-3-1, 5.5% and -19.7%; in the assay with NIH3T3, 2.24% and -2.1%.

For `O=C(c1ccccc1)c1ccc2n1CCC2C(=O)O` (stereo unspecified), the max response with CRL-7250 is -6.97% and 1.24%; with HEK293 it was 1.29% and -15.1%; with NIH3T3, -2.4% and -6.59%. The result in the assay with HaCat [1] and with HACAT [2] was inactive.

As to `CC(C)(S)[C@@H](N)C(=O)O`, the Potency result in the assay on TAB113, with TAB165 and with W2 was “inactive” throughout. The max response was 1.05% with CRL-7250; 2.4% in the assay on HEK293; 2.35% and 8.6% in the assay on KB-3-1. The outcome in the assay with HaCat [1], in the assay with NIH3T3 and in the assay with HACAT [2] was inactive.

On to `O=c1c(O)c(-c2cc(O)c(O)c(O)c2)oc2cc(O)cc(O)c12`, for which the max response was 3.08% in the assay with CRL-7250, -2.69% in the assay with HEK293, 2.62% in the assay with KB-3-1 and -26.9% with NIH3T3. In addition, the compound was called inactive with HaCat [1] and with HACAT [2].

For the compound `CCC(C)(Oc1ccc(C2(c3ccc(OC(C)(CC)C(=O)O)cc3)CCCCC2)cc1)C(=O)O` (stereo unspecified), the Potency result with TAB113, in the assay with TAB165 and with W2 was “inactive” each time. Also, the max response in the assay with CRL-7250 is -2.28% and 2.61%; in the assay on HEK293, -7.29% and -0.679%; with NIH3T3 it was -0.924%. Also, the compound was classed as inactive in the assay on HaCat [1], in the assay on NIH3T3 and with HACAT [2].

Turning to `Nc1cccc2c1CN(C1CCC(=O)NC1=O)C2=O` (stereo unspecified), the Potency result with TAB113, with TAB165 and with W2 was “inactive” throughout. In addition, the max response is -16.9% and -19.4% in the assay with CRL-7250; 2.44% and -8.05% in the assay with HEK293; -19.3% and -22.9% in the assay on HaCat [1]; 2.15% and 5.39% with KB-3-1; 1.1% and -1.07% with NIH3T3.

As to `C[Se]CCC(N)C(=O)O` (stereo unspecified), the Potency result in the assay on TAB113 and with TAB165 was “inactive” each time. The max response in the assay on CRL-7250 is -3.1%; with HEK293, -11.1%; with HaCat [1] it was -19.1%; with KB-3-1, -9.75%. Further, the outcome with NIH3T3 was inactive.

With `O=C(CCc1ccc(O)cc1)c1c(O)cc(O)cc1O`, the compound was called inactive with CRL-7250, in the assay on HaCat [1], with KB-3-1, in the assay with NIH3T3 and with HACAT [2]. Besides, the max response with HEK293 was 0.264%.

`O=c1c(O)c(-c2ccc(O)cc2O)oc2cc(O)cc(O)c12`: the max response in the assay on CRL-7250 was -3.27%; with HEK293 it was 4.53%; with KB-3-1 it was -10.8%; with NIH3T3, -16.7%. For the same compound, the call in the assay with HaCat [1] and in the assay on HACAT [2] was inactive.

As for `Nc1cc(C(Cl)=C(Cl)Cl)c(S(N)(=O)=O)cc1S(N)(=O)=O`, the Potency entry in the assay with TAB113, in the assay on TAB165 and with W2 was “inactive” throughout. For the same compound, the max response in the assay with CRL-7250 is -8.91%; in the assay on HaCat [1], 2.98% and -14%; in the assay with KB-3-1, -2.94% and -17.4%; in the assay on NIH3T3, 4.72% and -5.94%. Besides, the outcome in the assay with HEK293 and in the assay on HEK293T was inactive.

As to `N=C(N)c1ccc2cc(OC(=O)c3ccc(N=C(N)N)cc3)ccc2c1`, in the assay with W2, the Potency is 6.75 µM (active). Besides, the max response in the assay with CRL-7250 was -0.158% and -1.28%; in the assay on HEK293 it was -23.8% and 0.182%; in the assay on HaCat [1] it was -5.52% and -24.6%; with KB-3-1, 12.9%; in the assay on NIH3T3, -7.31% and -12.8%.

For `COc1cc2c(cc1OC)C1CC(=O)C(CC(C)C)CN1CC2` (stereo unspecified), the Potency result with TAB113 and in the assay with TAB165 was “inactive” in each case. Besides, the result with CRL-7250, in the assay on HEK293, in the assay with HaCat [1], in the assay on NIH3T3, in the assay with HACAT [2] and in the assay on HEK293T was inactive. The max response in the assay on KB-3-1 was -0.991%.

As for `CCCCCCCCCCCCCCCCCCCCCCO`, the Potency result in the assay on TAB113, with TAB165 and in the assay on W2 was “inactive” each time. The outcome in the assay on CRL-7250 and in the assay with NIH3T3 was inactive. Besides, the max response in the assay with HEK293 is 1.6%; with HaCat [1], 4.38%; with KB-3-1 it was -15.7% and 8.97%.

With `Clc1ccc2c(N3CCN(CCCN4CCN(c5ccnc6cc(Cl)ccc56)CC4)CC3)ccnc2c1`, the max response in the assay with CRL-7250 was -5.75%; with KB-3-1, 3.7%; in the assay on NIH3T3, -5.21%. Moreover, the outcome in the assay on HEK293 and in the assay on HaCat [1] was inactive. Moreover, the outcome with HACAT [2] and with HEK293T was “inactive [at 17.4 µM]” each time.

For `Cc1ccc(NC(=O)c2ccc(CN3CCN(C)CC3)cc2)cc1Nc1nccc(-c2cccnc2)n1`, the Potency was 12.6 µM (active) in the assay with TAB113; 11.2 µM (active) with TAB165; 6.01 µM (active) with W2; 18.7 µM (active) and 21.1 µM (active) and 11.6 µM (active) with HEK293. Besides, the max response in the assay with CRL-7250 is -2.19%; with KB-3-1 it was -0.677% and -9.97% and -10.5%; with NIH3T3, -15.2%. The compound was called inactive in the assay with HaCat [1], with NIH3T3 and with HACAT [2].
